This note sets out measurements from PubChem BioAssay (NCI).

Assay [1] is described as follows: NCI Yeast Anticancer Drug Screen. Data for the rad50 strain (AID 155).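 Further: 0% = growth of vehicle-only cultures of the same strain.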 The following applies: S. cerevisiae rad50 strain growth inhibition; at 50.0 µM; active compounds read high. The method, boiled down: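 Genetically altered yeast (DNA repair pathway); compound treatment; growth inhibition vs vehicle ctrl.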
The nature of assay [2]: NCI Yeast Anticancer Drug Screen. Data for the mec2-1 strain (AID 157). The following applies: S. cerevisiae mec2-1 strain, at 50.0 µM, active compounds read high. A digest of the protocol:
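Vehicle-treated cultures served as reference for growth inhibition of compound-exposed mec2-1 yeast.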

Assay [3] is described as follows: NCI Yeast Anticancer Drug Screen. Data for the sgs1 mgt1 strain (AID 161).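 Further: 0% = growth of cultures given vehicle only.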 The following applies: S. cerevisiae sgs1 mgt1 strain, at 50.0 µM, active compounds read high. The method, boiled down:
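Read-out: growth inhibition vs vehicle controls. Cells: mutant yeast strain deficient in DNA damage repair.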

Assay [4] is described as follows: NCI Yeast Anticancer Drug Screen. Data for the cln2 rad14 strain (AID 165).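 Further: 0% = growth equal to vehicle treated cultures.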 The following applies: S. cerevisiae cln2 rad14 strain, at 50.0 µM, active compounds read high. A digest of the protocol:
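Each compound was tested on cln2 rad14 yeast. Inhibition of growth was calculated against vehicle-exposed controls.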

Assay [5] in a line: NCI Yeast Anticancer Drug Screen. Data for the bub3 strain (AID 167). The following applies: S. cerevisiae bub3 mutant strain, at 50.0 µM, active compounds read high. The method, boiled down: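 Yeast carrying a defined mutation is treated with each compound, and growth is compared with that of vehicle-exposed cells to give inhibition.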
Assay [6] in a line: NCI Yeast Anticancer Drug Screen. Data for the mlh1 rad18 strain (AID 175). The following applies: S. cerevisiae mlh1 rad18 strain growth inhibition; at 50.0 µM; active compounds read high. The method, boiled down:
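Vehicle-treated cultures served as the reference for growth inhibition in a yeast strain carrying DNA damage repair alterations exposed to each compound.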

Structures are written as SMILES. This is part of a sample that, as a whole, favours compounds with a hit. Of some 79,000 tested, about 15% had one in any assay. Values without a mark were called inactive. The source made the active and inactive calls. No stated cut-off is given here; in the data, active means growth inhibition above about 70%; inactive means the rest.

For the molecule `CC(C)(C)C1CC/C(=N\Nc2ccc([N+](=O)[O-])cc2[N+](=O)[O-])C(Cc2ccccc2)C1` (configuration not stated), the growth inhibition in assay [1] is 11.9%; in assay [2], 21.1%; in assay [3] it was 19.5%; in assay [4] it was -26.6%; in assay [5], 16.9%; in assay [6] it was 0%.

As to `Cc1ccc2nccc(C)c2c1`, the growth inhibition in assay [1] is -27.8%; in assay [2], -45.1%; in assay [3], -19.6%; in assay [4], -14.7%; in assay [5], -27.6%; in assay [6] it was -7.8%.

For the molecule `O=C1C2Cc3ccccc3CN2C(=O)N1CN1CCN(CN2C(=O)C3Cc4ccccc4CN3C2=O)CC1` (configuration not stated), the growth inhibition is -13.1% in assay [1]; -0.05% in assay [2]; -16.6% in assay [3]; -10.9% in assay [4]; -28.6% in assay [5]; -5.8% in assay [6].

In the case of `O=C1CN(c2ccc(Cl)cc2)C(=O)CN1/N=C/c1ccc(O)c(O)c1`, the growth inhibition in assay [1] was -37.1%; in assay [2] it was -10.8%; in assay [3] it was 4.4%; in assay [4], -16.9%; in assay [5] it was -7.65%; in assay [6] it was -4.95%.

In the case of `CCCCCCCCCCCC(=O)OCC1OC(n2cc(F)c(=O)[nH]c2=O)C(N)C(OC(=O)CCCCCCCCCCC)C1O` (configuration not stated), the growth inhibition was -9% in assay [1]; -34.9% in assay [2]; -51.6% in assay [3]; 4.2% in assay [4]; -34.9% in assay [5]; -45.5% in assay [6].

For the molecule `CC(C)(C)NO`, the growth inhibition in assay [1] is 7.3%; in assay [2], -0.85%; in assay [3], 7.65%; in assay [4], 3.4%; in assay [5], 13.6%; in assay [6], -3.8%.

With `O=[n+]1c2ccccc2n([O-])c2cn(-c3ccccc3)c(-c3ccccc3)c21`, the growth inhibition in assay [1] is 73.5% (active); in assay [2], 67.4%; in assay [3], 88.3% (active); in assay [4] it was 80.5% (active); in assay [5] it was 46.9%; in assay [6] it was 89.2% (active).

On to `COC(=O)C(NC(=O)COc1ccccc1[N+](=O)[O-])C(=O)OC`, for which the growth inhibition was -15.2% in assay [1]; -1.3% in assay [2]; 0% in assay [3]; 3% in assay [4]; -12.6% in assay [5]; -12.3% in assay [6].

Consider `COc1ccc(Nc2nc(NNC(=O)Cc3ccccc3)nc(NNC(=O)c3ccncc3)n2)cc1`, for which the growth inhibition is 8.5% in assay [1]; 20.1% in assay [2]; 30.1% in assay [3]; 19.2% in assay [4]; 27.2% in assay [5]; 30.4% in assay [6].

Consider `COC(=O)c1cc2c(n1S(=O)(=O)c1ccc(C)cc1)C(=O)C(=O)c1[nH]cc(C(=O)OCc3ccccc3)c1-2`, for which the growth inhibition in assay [1] was 0.6%; in assay [2], 3.7%; in assay [3], 20.6%; in assay [4] it was 8.9%; in assay [5], 14%; in assay [6], 13.5%.

For the molecule `C/C=C/[C@@H]1[C@H]2C(=O)[C@]3(Cl)[C@@H](/C=C/C)[C@@H]3C(=O)[C@@]12Cl`, the growth inhibition in assay [1] was 5.05%; in assay [2], 6.1%; in assay [3] it was 6.45%; in assay [4], 12.8%; in assay [5], 10%; in assay [6], 29.6%.

As to `CC1(C)CS(=O)(=O)CC(C)(C)C(=N/N)/C1=N\N`, the growth inhibition in assay [1] was 20.1%; in assay [2], 26.9%; in assay [3], -13.2%; in assay [4], 5.8%; in assay [5], -6.95%; in assay [6] it was -18.2%.

In the case of `CSc1nc2nc[nH]c2c(=O)[nH]1`, the growth inhibition is 3.45% in assay [1]; 0.3% in assay [2]; -16.2% in assay [3]; -14.2% in assay [4]; -1.85% in assay [5]; -3.65% in assay [6].

Take `Cn1cnc(CCc2ccccc2)n1`: the growth inhibition is -8.95% in assay [1]; -3.05% in assay [2]; -24.2% in assay [3]; -19% in assay [4]; -24.1% in assay [5]; -11.2% in assay [6].

As for `O=c1cn[nH]c2c(Br)cc(Br)cc12`, the growth inhibition in assay [1] was 12%; in assay [2] it was -0.3%; in assay [3], -1.6%; in assay [4], 2.65%; in assay [5], -9.9%; in assay [6], 16.4%.

`CCCC(O)C(CC)[N+](=O)[O-]` (configuration not stated): the growth inhibition in assay [1] is 13.6%; in assay [2], 0.95%; in assay [3] it was 5%; in assay [4], 3.65%; in assay [5] it was 0.1%; in assay [6], 5.75%.

For `Cc1ccc(C)c(CNC(=O)NC(C)(C)C)c1`, the growth inhibition is -10.2% in assay [1]; -4.25% in assay [2]; -6.65% in assay [3]; -63.8% in assay [4]; -11.2% in assay [5]; -0.75% in assay [6].

As for `c1ccc(NP2(Nc3ccccc3)=NP(Nc3ccccc3)(Nc3ccccc3)=NP(Nc3ccccc3)(Nc3ccccc3)=N2)cc1`, the growth inhibition in assay [1] is -12.2%; in assay [2], 5.55%; in assay [3] it was -10.4%; in assay [4], 15.2%; in assay [5], 17.1%; in assay [6], -2.2%.

Regarding `O=C1CSC(=O)N1`, the growth inhibition in assay [1] is -24.3%; in assay [2], -14.4%; in assay [3] it was -0.2%; in assay [4], -32.8%; in assay [5], -38%; in assay [6] it was -41.5%.

Take `COc1ccc2c(c1)C(=O)C1CCC(=O)N1C2c1ccc2c(c1)OCO2` (configuration not stated): the growth inhibition was -9.65% in assay [1]; 18.3% in assay [2]; 10.2% in assay [3]; 5.9% in assay [4]; 47.1% in assay [5]; -0.3% in assay [6].

As for `CN(C)[C@@H]1C(=O)C(C(=O)NCN2CCN(C(=N)N=C(N)N)CC2)=C(O)[C@@]2(O)C(=O)C3=C(O)c4c(O)cccc4[C@@](C)(O)[C@H]3C[C@@H]12`, the growth inhibition in assay [1] is -0.05%; in assay [2], 1.65%; in assay [3] it was -3.2%; in assay [4], 14.2%; in assay [5], 10.7%; in assay [6] it was -5%.

Turning to `CN(C)CCOC(=O)Nc1ccccc1C(F)(F)F`, the growth inhibition was 16.1% in assay [1]; -8.1% in assay [2]; 17.1% in assay [3]; 21.8% in assay [4]; 19.8% in assay [5]; 12.2% in assay [6].

For `O=c1[nH]c2ccccc2c(O)c1O`, the growth inhibition in assay [1] was 24.4%; in assay [2] it was 7.85%; in assay [3], 22.9%; in assay [4] it was 14.7%; in assay [5], 1%; in assay [6] it was -5.35%.

Take `CN(C)C1=NC(NC2CCCCC2)(N(C)C)OC(N(C)C)=N1` (configuration not stated): the growth inhibition in assay [1] was 1%; in assay [2], -0.9%; in assay [3], 3.2%; in assay [4] it was 20.2%; in assay [5], 1.9%; in assay [6] it was 10.8%.

Turning to `O=C(O)CCc1ccc(-c2ccccc2)[nH]1`, the growth inhibition in assay [1] was -14.3%; in assay [2] it was -6.95%; in assay [3], -11.7%; in assay [4], 1.35%; in assay [5], -29.1%; in assay [6] it was -16.6%.

For the molecule `C[N+](C)(CCS(=O)(=O)[O-])C1CCCCC1`, the growth inhibition in assay [1] was -6.65%; in assay [2], -8.7%; in assay [3], -8.9%; in assay [4], -23.1%; in assay [5], 6.75%; in assay [6], -12.8%.

For `COc1ccc(/C=C2\N=C(c3ccc([N+](=O)[O-])cc3)OC2=O)cc1Br`, the growth inhibition in assay [1] was 29.9%; in assay [2], 21.6%; in assay [3], 27.5%; in assay [4], 23.4%; in assay [5] it was -1.95%; in assay [6], 29.4%.

`CC(=O)OC1C(=O)OC(=O)C1OC(C)=O` (configuration not stated): the growth inhibition in assay [1] was 9.6%; in assay [2], 0.9%; in assay [3], 8.1%; in assay [4], 5.25%; in assay [5] it was 6.05%; in assay [6], -3.85%.

Turning to `CN=Cc1c(O)ccc2ccccc12.[Cu+2]`, the growth inhibition in assay [1] is 15.3%; in assay [2], 7.6%; in assay [3], 1.7%; in assay [4], 6.45%; in assay [5], -32.9%; in assay [6], 52.9%.

For the molecule `COc1cc(CNc2nc3c(NC(C)=O)cc(C(F)(F)F)cc3nc2-c2ccccc2)cc(OC)c1OC`, the growth inhibition is -16.1% in assay [1]; -15.8% in assay [2]; -32.3% in assay [3]; -4.35% in assay [4]; 10.8% in assay [5]; -10.3% in assay [6].

For `Cc1cc2c(cc1C)C(C)(C)c1c(nc(N)[nH]c1=O)N2C`, the growth inhibition in assay [1] is 3.7%; in assay [2], -1.1%; in assay [3], 20.5%; in assay [4] it was -15.7%; in assay [5], -0.45%; in assay [6], 1.7%.

For `COC1CCC(/C(C#N)=C/C2CCC(OC)C(OC)C2)CC1` (configuration not stated), the growth inhibition in assay [1] is 77.1% (active); in assay [2], 66.8%; in assay [3] it was 77.7% (active); in assay [4] it was -8.7%; in assay [5], 68.8%; in assay [6], 63%.

In the case of `COc1cc(CNCCO)cc(OC)c1`, the growth inhibition is 22.2% in assay [1]; 8.8% in assay [2]; -1.35% in assay [3]; -15.1% in assay [4]; 19.6% in assay [5]; 13% in assay [6].

For the molecule `CCCCCC(=O)N1CCOCC1`, the growth inhibition in assay [1] was 11.2%; in assay [2] it was 10.8%; in assay [3], 5.6%; in assay [4] it was -6.35%; in assay [5] it was -21.4%; in assay [6], 9%.

On to `c1ccc(-c2cnc(-c3ccccc3)cn2)cc1`, for which the growth inhibition is 1.3% in assay [1]; 10.6% in assay [2]; -6.15% in assay [3]; 41.6% in assay [4]; 6.75% in assay [5]; -15.4% in assay [6].

Take `O=C(c1ccccc1)C(O)(c1ccccc1)c1ccccc1`: the growth inhibition in assay [1] was 37.5%; in assay [2], -18.2%; in assay [3], 3.8%; in assay [4] it was -31.1%; in assay [5], 22.1%; in assay [6], 0.8%.

`CCOC(=O)C(C)(C)OC(C)=O`: the growth inhibition is 39.2% in assay [1]; 21.4% in assay [2]; 19.6% in assay [3]; 13.8% in assay [4]; 4.2% in assay [5]; 2.15% in assay [6].
